PME-1 primary = blocks human protein phosphatase methylesterase 1; recombinant PME-1, FP-Rh probe fluorescence polarization; inhibition, % at 5.9 µM; 320,000 tested, 0.53% active; AID 2130;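 active = inhibition above the campaign mean of all compounds plus 3 SD, cut at about 26% in these data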;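 note: competitive labeling of PME-1 active site by serine hydrolase directed probe; inhibitors block probe labeling so polarization falls and inhibition rises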
Target sequence (Q9Y570 whole entry, looked up): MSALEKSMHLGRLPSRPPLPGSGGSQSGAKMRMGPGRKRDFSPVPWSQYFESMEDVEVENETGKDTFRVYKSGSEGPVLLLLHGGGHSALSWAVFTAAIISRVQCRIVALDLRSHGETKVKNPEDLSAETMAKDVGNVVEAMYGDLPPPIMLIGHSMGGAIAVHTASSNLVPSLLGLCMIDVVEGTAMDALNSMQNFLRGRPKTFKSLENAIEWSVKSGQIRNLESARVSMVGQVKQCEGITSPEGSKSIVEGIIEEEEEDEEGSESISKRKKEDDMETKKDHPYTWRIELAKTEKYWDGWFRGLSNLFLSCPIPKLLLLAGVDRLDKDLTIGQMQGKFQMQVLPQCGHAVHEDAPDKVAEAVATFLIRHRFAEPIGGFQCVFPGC
Fam108B counter = Fam108B inhibition, counter-screen for RBBP9 inhibitors | recombinant Fam108B, FP-Rh probe fluorescence polarization | inhibition, % at 9.51 µM | 300,000 tested, 0.33% active | AID 1947;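 active = inhibition above the screen mean inhibition plus 3 SD, computed separately per campaign, cut at about 18% in these data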;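 note: inhibitors lower polarization as less probe binds the enzyme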
PAD4 FP inh = blocks human protein arginine deiminase 4; recombinant PAD4, RCA probe fluorescence polarization; inhibition, % at 6.36 µM; 330,000 tested, 0.41% active; AID 485272;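 active = percent inhibition above a cutoff equal to the mean of all tested compounds plus 3 SD, cut at about 15% in these data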
LYPLA2 inh = blocks human lysophospholipase 2, a PME1 counter-screen | O95372 | recombinant LYPLA2, FP-Rh probe fluorescence polarization | inhibition, % at 5.9 µM | 320,000 tested, 0.38% active | AID 2177;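 active = inhibition above the screen-wide mean plus 3 SD, limit set per campaign, cut at about 26% in these data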
LYPLA1 inh = LYPLA1 (human) inhibition in PME1 counter-screen; O75608; recombinant LYPLA1, FP-Rh probe fluorescence polarization; inhibition, % at 5.9 µM; 320,000 tested, 0.16% active; AID 2174;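 active = inhibition above the mean of all tested compounds plus 3 SD, set per campaign, cut at about 14% in these data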;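 note: inhibitors block serine hydrolase probe labeling of LYPLA1 so polarization falls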
GSTO1 inh = blocks human GSTO1 in RBBP9 counter-screen; 300,000 tested, 1.1% active; P78417; inhibition, % at 5.96 µM; recombinant GSTO1, activity-based probe fluorescence polarization;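 active = inhibition above the campaign mean inhibition plus 3 SD, cut at about 35% in these data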
Target sequence (P78417 whole entry, looked up): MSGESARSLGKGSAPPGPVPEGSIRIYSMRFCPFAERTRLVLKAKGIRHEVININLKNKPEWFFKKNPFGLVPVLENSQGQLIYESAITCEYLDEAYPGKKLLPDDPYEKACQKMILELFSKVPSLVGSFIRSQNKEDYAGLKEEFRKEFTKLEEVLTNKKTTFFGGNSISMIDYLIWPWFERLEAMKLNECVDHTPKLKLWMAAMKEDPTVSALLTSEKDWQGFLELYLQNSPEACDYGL
LYPLA1 confirm = counter-screen for PME1 inhibitors: confirmation of human LYPLA1 inhibitors; inhibition, % at 5.9 µM; shares compounds with LYPLA1 inh; recombinant LYPLA1, FP-Rh probe fluorescence polarization; 480 tested, 69% active; AID 2233;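 active = mean inhibition across replicates above the hit cutoff set in the primary screen, cut at about 15% in these data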;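 note: loss of FP-Rh probe labeling of LYPLA1 seen as lower polarization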
Numbers stand for hits; i = inactive; nt = not tested or not shown. In the library only some 1.8% were active in any assay of this set; here they are far more common.

SMILES | PME-1 primary | Fam108B counter | PAD4 FP inh | LYPLA2 inh | LYPLA1 inh | GSTO1 inh | LYPLA1 confirm
Cc1ccsc1C1Nc2ccc3ncccc3c2C2=C1C(=O)CCC2 (configuration not stated) | i | i | i | i | 28 | i | 31
CSc1ncccc1C(=O)Nc1cc(Cl)ccc1N1CCOCC1 | nt | nt | i | nt | nt | nt | nt
Cc1nc2cccc(C(=O)NCc3ccccc3)c2o1 | i | i | i | i | i | i | nt
Cc1cc(C)cc(N(C(=O)c2ccccn2)C(C(=O)NC2CCCCC2)c2cccs2)c1 (configuration not stated) | i | i | i | i | 17 | i | i
O=C(CSc1ccc(Cl)cc1)NC(=O)c1ccccc1 | i | nt | i | i | i | nt | nt
CC1CCC2(CC1)NC(=O)N(CC(=O)N1CCOCC1)C2=O (configuration not stated) | nt | nt | i | nt | nt | nt | nt
O=C1C2Sc3[nH]c(=O)sc3C(c3cc([N+](=O)[O-])ccc3O)C2C(=O)N1c1ccccc1 (configuration not stated) | i | i | i | i | i | i | nt
Cc1ccccc1C(=O)Nc1ccc(S(=O)(=O)N2CCOCC2)cc1 | i | i | i | i | i | i | nt
Cc1cc(C)c(N=C2SCC(=O)N2Cc2ccco2)c(C)c1 | i | i | i | i | i | i | nt
COC/C=C/C1=CC2=CC(=O)C(C)(OC(=O)c3cnc4ccccc4n3)C(=O)C2=CO1 (configuration not stated) | i | i | 50 | i | 22 | 56 | i
CC1CC(C)CN(S(=O)(=O)c2ccc3c(c2)CC(C)N3C(=O)C2CC2)C1 (configuration not stated) | i | i | i | i | 29 | i | 31
O=C(CCCCCN1C(=O)c2ccccc2C1=O)Oc1ccc2c3c(c(=O)oc2c1)CCC3 | i | i | i | i | 32 | i | 51
N=C1/C(=C/c2coc3ccccc3c2=O)C(=O)N=C2SC(c3ccco3)=NN12 | i | i | i | i | i | i | nt
C=CCOc1ccc(Br)cc1CNC(C)(C)C | i | i | i | i | 18 | i | i
Cc1ccc(NC(=O)COC(=O)c2c(C)nn(-c3ccccc3)c2C)cc1 | i | nt | i | i | i | nt | nt
c1ccc(-c2noc(C3CCC3)n2)nc1 | i | i | i | i | i | i | nt
COn1c(-c2ccccc2)nc2ccc(Cl)cc21 | i | i | i | i | 50 | i | i
COc1ccc(CCN(C)CC(=O)Nc2cc(C)nc3ccccc23)cc1OC | i | i | i | i | i | i | nt
Cc1nn(-c2ccccc2)c(Cl)c1/C=N/Nc1nncc(=O)[nH]1 | i | i | i | i | i | i | nt
O=C(Nc1ccccc1)N(O)c1ccc(Cl)cc1 | i | i | i | i | i | i | nt
COc1ccccc1-c1csc(-n2ncc(C#N)c2N)n1 | i | i | i | i | 22 | i | 40
O=C1CCC/C=C\C[C@@H](CC(=O)N(CCO)Cc2ccccc2)C(=O)N[C@H](c2ccccc2)CO1 | nt | nt | i | nt | nt | nt | nt
CCOC(=O)C1CCCCN1S(=O)(=O)c1ccc2c(c1)CC(C)N2C(=O)C1CCC1 (configuration not stated) | i | i | i | i | 15 | i | i
Cc1[nH][nH]c(=O)c1N=Nc1ccc(Br)c(Cl)c1 | i | i | i | i | 24 | i | 18
CCC(=O)Nc1nc(CC(=O)Nc2ccccc2OC)cs1 | i | i | i | i | i | i | nt
SMILES | PME-1 primary | Fam108B counter | PAD4 FP inh | LYPLA2 inh | LYPLA1 inh | GSTO1 inh | LYPLA1 confirm
CC(NC(=O)C1CC1)C(c1cccs1)N1CCN(c2ccccc2)CC1 (configuration not stated) | i | i | i | i | i | i | nt
S=c1[nH]nc(-c2cc3c(s2)-c2ccccc2CC3)o1 | i | i | i | i | 17 | i | 21
CCOC(=O)c1ccc(N2C(=O)c3n[nH]c(C)c3C2c2ccc(OC)c(OC)c2)cc1 (configuration not stated) | i | i | i | i | 29 | i | 42
CCOC(=O)C1=C(C)N=c2s/c(=C\c3ccc(OCC(=O)O)cc3)c(=O)n2C1c1ccccc1OC (configuration not stated) | i | i | i | i | i | i | nt
COc1ccc(OC)c(CC(=O)Nc2cc(S(=O)(=O)N3CCCCC3)ccc2C)c1 | i | nt | i | i | i | nt | nt
COc1c(Cl)cc(C(=O)NN)cc1Cl | i | i | i | i | i | i | nt
CC(NC(=O)c1ccco1)C(=O)N1CCN(c2cccc(C(F)(F)F)c2)CC1 (configuration not stated) | i | nt | i | i | 34 | nt | 45
COc1ccc(OC)c(NC(=O)C2CCC(CNc3c(N4CCOCC4)c(=O)c3=O)CC2)c1 (configuration not stated) | i | i | i | i | i | i | nt
Cc1nn(-c2ccccc2)c(N2CCCC2)c1/C=N/Nc1ccc(S(N)(=O)=O)cc1[N+](=O)[O-] | i | i | i | i | 20 | i | 42
Cc1ccc(NC(=O)CCNC(=O)c2ccc(Cl)cc2)cc1C | i | i | i | i | i | i | nt
C=CCn1c(SCC(=O)c2cc(C)n(CCOC)c2C)nc2sc(C)c(C)c2c1=O | i | i | i | i | i | i | nt
CCC1CN(C(=O)N2CCC(C(=O)NCc3ccco3)CC2)c2cc(C)ccc2O1 (configuration not stated) | i | i | i | i | i | i | nt
O=c1[nH]n2c(=O)c3c([nH]c2c1N=Nc1cccc(C(F)(F)F)c1)CCCC3 | 71 | i | i | i | 16 | i | 15
Cc1ccc(-n2c(O)c(C=Nc3ccccc3-c3n[nH]c(=S)[nH]c3=O)c3ccccc3c2=O)c(C)c1 | i | i | i | i | 15 | i | 15
CC1CC(C)CN(S(=O)(=O)c2ccc3c(c2)CC(C)N3C(=O)C2CCC2)C1 (configuration not stated) | i | i | i | i | 54 | i | 54
CSC(=NC#N)N1CCN(C(c2ccccc2)c2ccccc2)CC1 | i | i | i | i | 20 | i | 24
COC(=O)C1CCN(c2c([N+](=O)[O-])cc(C(F)(F)F)cc2[N+](=O)[O-])CC1 | i | i | i | i | 32 | i | 33
COC(=O)c1ccc(Oc2ccc(S(=O)(=O)N3CCCCC3)cc2N)cc1 | i | i | i | i | 26 | i | 47
COc1cc(C(=O)N2CCN(C(=O)c3ccccc3)CC2)cc(OC)c1OC | i | i | i | i | i | i | nt
COc1ccc(Cc2nnc(SCC(=O)N3CCN(c4ccccc4)CC3)o2)cc1 | i | i | i | i | 24 | i | 30
Cc1cccc(N/N=C/c2ccccc2O)c1 | i | i | i | i | i | i | nt

Screens (PubChem BioAssay)
